This is an account of results in PubChem BioAssay.

Calls of active or inactive are those of the source.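 The calls were made as follows, unless noted: active = compounds lowering colon cancer cell viability after pretreatment blocking the GSK3B kinase; inactive = the rest.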

A short description of assay [1]: stimulators of nuclear beta-catenin in C2C12, primary screen, imaging, WNT3A-conditioned medium, mouse C2C12, NPC library (AID 1117326; in the data active = nuclear beta-catenin stimulation mostly above about 4.2%, no sharp cut-off; inactive = mostly below about 10%; also: reference of the scale not given here). The following applies: stronger effect = higher value.
Assay [2] in a line: stimulators of insulin release from INS-1E, primary screen, cell-based, 5 mM glucose, NPC library (AID 1117329;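 active = compound raises insulin release from rat beta cells at 5 mM glucose, no numeric limit stated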; also: reference of the scale not given here). The following applies: rat INS-1E insulin secretion, at 10 µM, stronger effect = higher value.
Assay [3] can be described thus: growth inhibition of GSK3B-pretreated HCT116 cells – cell-based, CellTiter-Glo, 0.2 to 20 µM (AID 1117336). The following applies: HCT116 viability after GSK3B inhibitor, at 20 µM, stronger effect = higher value.
A short description of assay [4]: inhibition of endothelial tube formation, primary screen, imaging, VEGF stimulated, CD31 staining, tube area, NPC library (AID 1117340;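 active = compound that reduces growth-factor-driven endothelial tube area in a mixed cell culture, no cutoff stated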). The following applies: VEGF-stimulated ADSC/ECFC co-culture, at 10 µM, stronger effect = higher value.
Assay [5] in a line: glucagon-like peptide 1 release enhancers, primary assay, NCI-H716 cell line, NPC library (AID 1117341;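 active = compound raises GLP1 secretion from the human gut endocrine cells, with no numeric limit stated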; also: reference of the scale not given here). Particulars: NCI-H716 cells, at 10 µM, stronger effect = higher value.
Assay [6] is described as follows: HCT116 colon cancer cell growth inhibition, primary screen, CellTiter-Glo luminescence, NPC library (AID 1117342;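 active = compounds that lower survival of HCT116 colon cancer cells in the luminescence readout, no numeric limit stated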). Particulars: at 20 µM (top of the series).
Assay [7] is described as follows: CellTiter-Glo luminescent readout of SW480 viability loss, NPC library primary (AID 1117343;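 active = compounds that lower viability of the colon cancer cells in the luminescence readout, with no numeric limit stated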). The following applies: CellTiter-Glo luminescence; at 20 µM (top of the series).
Assay [8] is described as follows: decreased DLD-1 cellular survival, CellTiter-Glo luminescent readout, NPC compound collection, primary HTS (AID 1117346;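 active = compounds that lower survival of DLD-1 colon cancer cells in the luminescence readout, no cutoff given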). The following applies: DLD-1 viability, CellTiter-Glo luminescence; at 20 µM (top of the series).

Consider `Cc1cc(O)c(C(C)C)cc1Cl`, for which the nuclear beta-catenin stimulation is -0.5% (inactive) in assay [1] (at 10 µM) and 1.2% in assay [1] (stimulation, at 2 µM). Further, the insulin secretion stimulation in assay [2] is -0.9% (inactive). Further, in assay [3], the viability decrease was 36.1% (inactive). Also, the tube area decrease in assay [4] is -10.5% (inactive). Further, the GLP1 secretion stimulation in assay [5] is 29.3% (active). Moreover, in assay [6], the inhibition of viability is -9.5% (inactive). Besides, the values for the viability decrease (inhibition) in assay [7] and in assay [8] were 22% (inactive) and 19.5% (inactive), respectively.

With `CCCCCCCCCCCC(=O)OCC(O)CO` (stereo not given), the nuclear beta-catenin stimulation in assay [1] (at 10 µM) is -1.2% (inactive); in assay [1] (stimulation, at 2 µM), 2.9%. For the same compound, the insulin secretion stimulation in assay [2] is -1.1% (inactive). Further, in assay [3], the viability decrease is -3.8% (inactive). Besides, the tube area decrease in assay [4] is 14.2% (inactive). Further, in assay [5], the GLP1 secretion stimulation is -3.3% (inactive). Besides, in assay [6], the inhibition of viability was -2.2% (inactive). Besides, the viability decrease (inhibition) is 44.7% (inactive) in assay [7] and 44.9% (inactive) in assay [8].

For the compound `Cc1cc(NS(=O)(=O)c2ccc(N)cc2)nc(C)n1`, the nuclear beta-catenin stimulation in assay [1] (at 10 µM) is 0.1% (inactive); in assay [1] (stimulation, at 2 µM) it was 0.7%. Moreover, in assay [2], the insulin secretion stimulation is -1.1% (inactive). Moreover, the viability decrease in assay [3] was 0.6% (inactive). For the same compound, the tube area decrease in assay [4] was -1.9% (inactive). Further, in assay [5], the GLP1 secretion stimulation is -0.1% (inactive). Moreover, the inhibition of viability in assay [6] was -10.6% (inactive). Also, the viability decrease (inhibition) in assay [7] was 55% (active); in assay [8], 29.8% (inactive).

Turning to `O=C(/C=C/c1ccccc1)NCCO`, the nuclear beta-catenin stimulation in assay [1] (at 10 µM) is 1.1% (inactive); in assay [1] (stimulation, at 2 µM) it was 1.4%. Besides, the insulin secretion stimulation in assay [2] was -2.3% (inactive). For the same compound, the viability decrease in assay [3] was -9.8% (inactive). Also, the tube area decrease in assay [4] is 26.7% (inactive). The GLP1 secretion stimulation in assay [5] was -1.5% (inactive). Further, in assay [6], the inhibition of viability is 12.9% (inactive). Moreover, the viability decrease (inhibition) was -3.5% (inactive) in assay [7] and -16.4% (inactive) in assay [8].

On to `NC[C@H]1O[C@H](O[C@H]2[C@H](O[C@@H]3O[C@H](CO)[C@@H](O)[C@H]3O)C(O)[C@H](N)C[C@@H]2N)[C@H](N)[C@@H](O)[C@@H]1O` (stereo not given in full), for which the nuclear beta-catenin stimulation in assay [1] (at 10 µM) was 0.5% (inactive); in assay [1] (stimulation, at 2 µM) it was 2.2%. For the same compound, in assay [2], the insulin secretion stimulation was 1.4% (inactive). Moreover, in assay [3], the viability decrease is -14.9% (inactive). Moreover, in assay [4], the tube area decrease is -12.5% (inactive). For the same compound, in assay [5], the GLP1 secretion stimulation is 0.7% (inactive). In addition, in assay [6], the inhibition of viability was 2.3% (inactive). Also, the values for the viability decrease (inhibition) in assay [7] and in assay [8] were 0.4% (inactive) and -14.4% (inactive), respectively.

In the case of `C[C@@H]1CCN(C(=O)[C@H](CCCN=C(N)N)NS(=O)(=O)c2cccc3c2NC[C@H](C)C3)[C@@H](C(=O)O)C1`, the nuclear beta-catenin stimulation was 0.3% (inactive) in assay [1] (at 10 µM) and -0.5% in assay [1] (stimulation, at 2 µM). In addition, the insulin secretion stimulation in assay [2] is 1.35% (inactive). Further, in assay [3], the viability decrease was -9.7% (inactive). The tube area decrease in assay [4] is -5.4% (inactive). For the same compound, in assay [5], the GLP1 secretion stimulation was 1.4% (inactive). Further, the inhibition of viability in assay [6] was -3% (inactive). The viability decrease (inhibition) in assay [7] was -23.6% (inactive); in assay [8], 0.9% (inactive).

Take `Nc1c(N=Nc2ccc(-c3ccc(N=Nc4cc(S(=O)(=O)O)c5ccccc5c4N)cc3)cc2)cc(S(=O)(=O)O)c2ccccc12`: the nuclear beta-catenin stimulation in assay [1] (at 10 µM) is -3.3% (inactive); in assay [1] (stimulation, at 2 µM), 0.3%. Further, in assay [2], the insulin secretion stimulation was 2% (inactive). Further, the viability decrease in assay [3] is -26.6% (inactive). For the same compound, in assay [4], the tube area decrease is 16.8% (inactive). Besides, the GLP1 secretion stimulation in assay [5] is -1.7% (inactive). The inhibition of viability in assay [6] is -132% (inactive). The viability decrease (inhibition) in assay [7] was -0.2% (inactive); in assay [8] it was -66.6% (inactive).

In the case of `CCCC(=O)OC[C@@H](OC(=O)CCC)[C@@H](OC(=O)CCC)[C@H](Cn1c2nc(=O)[nH]c(=O)c-2nc2cc(C)c(C)cc21)OC(=O)CCC`, the nuclear beta-catenin stimulation is -0.4% (inactive) in assay [1] (at 10 µM) and 2.2% in assay [1] (stimulation, at 2 µM). Moreover, in assay [2], the insulin secretion stimulation is 1.9% (inactive). Further, the viability decrease in assay [3] was 39.1% (inactive). For the same compound, in assay [4], the tube area decrease was 14.1% (inactive). Further, in assay [5], the GLP1 secretion stimulation is 2.6% (inactive). Moreover, the inhibition of viability in assay [6] was 11.7% (inactive). For the same compound, the values for the viability decrease (inhibition) in assay [7] and in assay [8] were 25.5% (inactive) and 24.5% (inactive), respectively.

With `N/C(=N\N=C\c1ccc(Cl)cc1)N/N=C/c1ccc(Cl)cc1`, the nuclear beta-catenin stimulation is 0.5% (inactive) in assay [1] (at 10 µM) and 0.1% in assay [1] (stimulation, at 2 µM). Besides, the insulin secretion stimulation in assay [2] is -0.1% (inactive). For the same compound, the viability decrease in assay [3] was 99.6% (active). Besides, the tube area decrease in assay [4] is 108% (active). Further, the GLP1 secretion stimulation in assay [5] is -3.3% (inactive). The inhibition of viability in assay [6] was 99.3% (active). In addition, the viability decrease (inhibition) is 103% (active) in assay [7] and 102% (active) in assay [8].

Turning to `CCOc1c(N2CCOCC2)cnn(C)c1=O`, the nuclear beta-catenin stimulation in assay [1] (at 10 µM) is -0.3% (inactive); in assay [1] (stimulation, at 2 µM), 4.4%. Also, the insulin secretion stimulation in assay [2] is 1.5% (inactive). Further, the viability decrease in assay [3] was -36.6% (inactive). The tube area decrease in assay [4] is 4.1% (inactive). Further, the GLP1 secretion stimulation in assay [5] was 0.1% (inactive). The inhibition of viability in assay [6] was 11.2% (inactive). Besides, the viability decrease (inhibition) was 7.7% (inactive) in assay [7] and -14.1% (inactive) in assay [8].

`Cc1cc(O)cc2c1O[C@](C)(CCC[C@H](C)CCC[C@H](C)CCCC(C)C)CC2`: the nuclear beta-catenin stimulation is -1.3% (inactive) in assay [1] (at 10 µM) and -2% in assay [1] (stimulation, at 2 µM). Besides, the insulin secretion stimulation in assay [2] was 3.8% (inactive). Besides, the viability decrease in assay [3] is 12.5% (inactive). For the same compound, the tube area decrease in assay [4] is 6.7% (inactive). For the same compound, the GLP1 secretion stimulation in assay [5] was 0% (inactive). For the same compound, in assay [6], the inhibition of viability was 14.3% (inactive). The viability decrease (inhibition) was -12.8% (inactive) in assay [7] and -10.9% (inactive) in assay [8].

As to `C=C1C(=C/C=C2\CCC[C@]3(C)[C@@H]([C@H](C)/C=C/[C@@H](O)C4CC4)CC[C@@H]23)C[C@@H](O)C[C@@H]1O`, the nuclear beta-catenin stimulation in assay [1] (at 10 µM) is 2.6% (inactive); in assay [1] (stimulation, at 2 µM), 4.1%. The insulin secretion stimulation in assay [2] is 4.15% (inactive). For the same compound, the viability decrease in assay [3] is 103% (active). The tube area decrease in assay [4] was 19.7% (inactive). For the same compound, the GLP1 secretion stimulation in assay [5] is 3.9% (inactive). In addition, the inhibition of viability in assay [6] is 82% (active). The figures for the viability decrease (inhibition) in assay [7] and in assay [8] were 111% (active) and 92.9% (active), respectively.

For the compound `C/C(=N/NC(=O)c1ccncc1)C(=O)O`, the nuclear beta-catenin stimulation in assay [1] (at 10 µM) is -0.8% (inactive); in assay [1] (stimulation, at 2 µM), -0.3%. For the same compound, in assay [2], the insulin secretion stimulation was -0.8% (inactive). In assay [3], the viability decrease is -23.6% (inactive). Further, in assay [4], the tube area decrease was -6.8% (inactive). The GLP1 secretion stimulation in assay [5] was -2.8% (inactive). The inhibition of viability in assay [6] was -1.23% (inactive). Further, the viability decrease (inhibition) in assay [7] was 17.4% (inactive); in assay [8], 4.2% (inactive).

`O=C(O)Cc1ccc(CCNS(=O)(=O)c2ccc(Cl)cc2)cc1`: the nuclear beta-catenin stimulation was 0% (inactive) in assay [1] (at 10 µM) and 0.1% in assay [1] (stimulation, at 2 µM). In addition, in assay [2], the insulin secretion stimulation is 0.2% (inactive). Moreover, in assay [3], the viability decrease was -5.1% (inactive). The tube area decrease in assay [4] was 3.3% (inactive). Besides, the GLP1 secretion stimulation in assay [5] was -2.9% (inactive). In addition, the inhibition of viability in assay [6] is -4% (inactive). For the same compound, the viability decrease (inhibition) in assay [7] was 1.5% (inactive); in assay [8] it was -6.1% (inactive).

Turning to `CCCOC(=O)c1ccc(N)cc1`, the nuclear beta-catenin stimulation in assay [1] (at 10 µM) was -0.1% (inactive); in assay [1] (stimulation, at 2 µM), 0.3%. The insulin secretion stimulation in assay [2] is -1.5% (inactive). The viability decrease in assay [3] is -4.45% (inactive). The tube area decrease in assay [4] is 4.9% (inactive). Also, in assay [5], the GLP1 secretion stimulation was -0.1% (inactive). In addition, in assay [6], the inhibition of viability was 1.8% (inactive). The viability decrease (inhibition) in assay [7] is 110% (active); in assay [8], 21.4% (inactive).
